Most compounds without a hit are left out; they make up all but 4.6% or so of the library.
tim10-1 inh: tim10-1 yeast growth inhibition | S. cerevisiae tim10-1 ts strain growth, BacTiter-Glo, 24 h | inhibition, % at 20 µM | 330,000 tested, 2.2% active | AID 463190;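 active = inhibition of at least 40%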;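 note: mutant grown at 25 °C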
SKKanGAS inh: blocks kanamycin growth of S. pyogenes SKKanGAS strain; BacTiter-Glo, 6 h; inhibition, % at 7.5 µM; 300,000 tested, 1.3% active; AID 1662;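 active = mean replicate score, as percent of positive control median, at least 50; inconclusive = mean below 50 but one replicate at or above 50; inactive = mean and every replicate below 50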;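 note: strain carries kanamycin resistance gene driven by streptokinase promoter and grows in 40 µg/ml kanamycin; loss of luminescence reflects streptokinase promoter inhibition or plain growth inhibition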
tim23-1 inh: tim23-1 yeast growth inhibition; S. cerevisiae tim23-1 growth, BacTiter-Glo luminescence, 24 h; inhibition, % at 20 µM; 330,000 tested, 1.3% active; AID 463212;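 active = growth inhibition of the mutant yeast at or above 50%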;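 note: temperature-sensitive mutant grown at 25 °C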
NLRP3 yeast inh: blocks the NALP3 inflammasome reconstituted in yeast; Yeast reconstituted NLRP3/ASC/caspase-1, beta-gal luminescence, 24 h; 330,000 tested, 0.39% active; inhibition, % at 10 µM;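 active = inhibition of 50% or more; inactive = inhibition below 50%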
TIM10 inh: inhibits growth of TIM10 yeast strain; S. cerevisiae TIM10 strain growth, BacTiter-Glo luminescence, 24 h; inhibition, % at 10 µM; 330,000 tested, 1.4% active; AID 463195;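 active = inhibition of 40% or more at the single tested concentration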;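 note: wild-type TIM10 isogenic control strain grown at permissive 25 °C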
Of the large screens only hits and unclear results are named; the others gave an inactive call.

COc1c(CC=C(C)C)cc(C2CC(=O)c3c(O)cc(O)cc3O2)c(CC=C(C)C)c1O (configuration not stated)	SKKanGAS inh 109
Cc1nn(Cc2ccc(Cl)cc2Cl)c(C)c1NC(=O)c1ccc(COc2cc(Cl)ccc2Cl)o1	none
CCOc1ccc(NC(=O)CSc2nnc(Cc3ccccc3)c(=O)n2N)cc1	SKKanGAS inh 55
Oc1ccccc1/C=N/NC(=S)NCCc1ccccc1	SKKanGAS inh 96 (no result: tim10-1 inh, tim23-1 inh, NLRP3 yeast inh, TIM10 inh)
C/C(=N\NC(=O)c1ccc(F)cc1)c1ccccn1	SKKanGAS inh 89
Clc1ccc2[nH]c3c(N4CCC5(CC4)OCCO5)ncnc3c2c1	none
CN1CCN(C2Cc3ccc(F)cc3Sc3cc(F)c(Cl)cc32)CC1 (configuration not stated)	SKKanGAS inh 97
CCc1ccccc1Oc1coc2cc(O)ccc2c1=O	none
Cn1c(N)c(C(=O)COC(=O)c2ccccc2C(=O)c2ccc(Cl)cc2)c(=O)n(C)c1=O	none (no result: SKKanGAS inh)
COc1cc(C2CC(=O)c3c(O)cc(O)cc3O2)ccc1O (configuration not stated)	none
O=C(CSc1nc2ccccc2c(=O)n1Cc1ccccc1)Nc1ccc(Br)cc1C(=O)O	SKKanGAS inh 52
CCOc1ccc2[nH]c3c(N4CCc5ccccc5C4)ncnc3c2c1	SKKanGAS inh 51
Cc1nc2sc(-c3ccccc3)cc2c(=O)n1N	none
O=C(CN(c1ccc(Cl)c(C(F)(F)F)c1)S(=O)(=O)c1ccccc1)N/N=C/c1cccc2c1OCCO2	SKKanGAS inh 54
O=C(c1cc2ccccc2oc1=O)N(c1ccc(Cl)cc1)C1C=CS(=O)(=O)C1 (configuration not stated)	none
Cc1cc2c(cc1C)CSC(c1ccc3ccccc3c1O)SC2	none
O=S(=O)(Nc1ccc(Br)cn1)c1ccc(Cl)s1	none
O=C(NC(=S)NNC(=O)c1ccco1)c1ccccc1	none
O=C(COc1ccccc1)Nc1nnc(-c2ccccc2Cl)o1	SKKanGAS inh 53
COc1cc(/C=C/C(=O)OCC(=O)c2c(N)n(C)c(=O)n(C)c2=O)ccc1OCC#N	SKKanGAS inh 56
COc1cc(C(=O)NC(=S)N(CCc2ccccc2)CCc2ccccc2)cc(OC)c1OC	SKKanGAS inh 90
Cc1ccc(-c2nnc(NC(=O)c3ccc([N+](=O)[O-])o3)o2)c(C)c1	SKKanGAS inh 70
COc1ccc(-c2cc(C(=O)Nc3c(C)n(C)n(-c4ccccc4)c3=O)no2)cc1	none
CC(=O)c1cnc2nc(SCc3ccc(C)cc3)nn2c1C	none
Cc1ccn2c(Nc3ccc4c(c3)OCO4)c(-c3ccccn3)nc2c1	SKKanGAS inh 97
CC(C)(C)OC(=O)N1CCC[C@H]1C(=O)OCC(=O)Nc1cc(S(C)(=O)=O)ccc1Cl	none (no result: SKKanGAS inh)
CSCCC(C(=O)N(C)CC(=O)Nc1cccc(F)c1)N1C(=O)c2ccccc2C1=O (configuration not stated)	none (no result: SKKanGAS inh)
O=S(=O)(Nc1cc(Sc2cccc3cccnc23)c(O)c2ccccc12)c1ccccc1	SKKanGAS inh 91 (no result: tim10-1 inh, tim23-1 inh, NLRP3 yeast inh, TIM10 inh)
N=C1S/C(=C\c2cccc3ccccc23)C(=O)N1c1ccc(F)cc1	SKKanGAS inh 56
COc1ccc(N2CCN(C(=O)c3ccc(CS(=O)(=O)c4ccc(OC)cc4)o3)CC2)cc1	none
Cc1ccc(C(=O)NC(=S)NNC(=O)c2ccccc2)cc1	SKKanGAS inh 77
C/C(=N\N=C(/N)SC1CC(=O)N(c2ccc(Br)cc2)C1=O)c1cccs1 (configuration not stated)	SKKanGAS inh 98
COc1ccc(Cl)cc1S(=O)(=O)N1CCC(C(=O)NC2CC2)CC1	none
COc1ccc(OCC(=O)c2c[nH]c3ccccc23)cc1	none
CCOc1cc(/C=C2\SC(=N)N(c3nccs3)C2=O)ccc1OCCN1CCOCC1	SKKanGAS inh 80
Cc1c(Cl)cccc1Nc1nc(N)nc(CN2CCc3ccccc3C2)n1	SKKanGAS inh 80
O=C(/C=C/c1ccc(Br)cc1)NC(=S)NNC(=O)c1ccco1	SKKanGAS inh 106
O=C1C(Nc2ccccc2)=C/C(=N/S(=O)(=O)c2cccs2)c2ccccc21	SKKanGAS inh 97 (no result: tim10-1 inh, tim23-1 inh, NLRP3 yeast inh, TIM10 inh)
C=CCN1C(=O)/C(=C/c2ccc(OC(C)=O)c(OCC)c2[N+](=O)[O-])SC1=S	SKKanGAS inh 77 (no result: tim10-1 inh, tim23-1 inh, NLRP3 yeast inh, TIM10 inh)
Cc1ccc(NC2=C/C(=N/S(=O)(=O)c3cccs3)c3ccccc3C2=O)cc1	SKKanGAS inh 89
COc1cccc(Nc2c3c(nc4c(-c5ccccc5)c(C)nn24)CCC3)c1	SKKanGAS inh 78
COC(=O)c1sc(NC(=O)C(C)c2ccccc2)nc1C (configuration not stated)	none
CCN1C(=O)/C(=C/N(C)C)c2ccccc21	none
Cc1c(C(=O)Nc2nccs2)sc2nc(-c3cccs3)cc(C(F)(F)F)c12	SKKanGAS inh 95
C[C@]12CCC[C@H](O1)c1c(cc3c(c1O)C(=O)c1c(O)cc(O)cc1C3=O)O2	none
c1ccc(Cn2nnc3c(N4CCCCCC4)ncnc32)cc1	none
Cc1cc(NC(=S)N(Cc2ccc(Cl)cc2)Cc2ccc(C(=O)O)cc2)ccc1Cl	SKKanGAS inh 64
Cc1nc2c(ccc3nc(NC(=O)c4ccc(S(=O)(=O)N(C)C)cc4)sc32)s1	none
COC(=O)C1CCN(C(=O)c2cc(S(=O)(=O)N3CCCCC3)ccc2Cl)CC1	none (no result: SKKanGAS inh)
Cc1cc(Br)cc(/C=N/NC(=O)c2ccc3c(c2)OCO3)c1O	SKKanGAS inh 84
O=C(CN(c1ccccc1)S(=O)(=O)c1ccc(F)cc1)NC1CCCCCC1	none
Cn1c(N)c(C(=O)COC(=O)CCCc2c[nH]c3ccccc23)c(=O)n(C)c1=O	SKKanGAS inh 75
O=c1c2cc(-c3ccccc3)sc2nc2n1CCC2	SKKanGAS inh 50
O=c1ccc(-c2ccc(S(=O)(=O)Nc3cccc([N+](=O)[O-])c3)s2)n[nH]1	none
CCOc1ccc(NC(=S)NNC(=S)Nc2cccc(C(F)(F)F)c2)cc1	SKKanGAS inh 51
COCCOC1CCN(C(=O)c2cc(COc3ccc(F)cc3F)on2)CC1	none
O=C(Nc1nnc(-c2ccc3c(c2)CCCC3)o1)c1ccccc1Cl	SKKanGAS inh 90
Cc1ccc(S(=O)(=O)N2[C@@H](c3ccccc3F)C(C(=O)O)=CC[C@H]2c2cccc(Cl)c2)cc1	none (no result: SKKanGAS inh)
O=c1cc(N2CCCCC2)c(-c2ccccc2)nn1Cc1cccc(Cl)c1	SKKanGAS inh 52
CC(C)(C)OC(=O)NCCCCCNC(=O)c1[nH]cnc1C(=O)NC1CCN(C(=O)OC(C)(C)C)CC1	none (no result: SKKanGAS inh)
Cc1ccc(S(=O)(=O)N2CCOCC2)cc1NC(=O)CSc1nc2ccccc2c(=O)n1Cc1ccccc1	none
COc1ccc(CNC(=O)C(C)OC(=O)c2cccc(N(C)C)c2)cc1 (configuration not stated)	none (no result: SKKanGAS inh)
COc1ccc(OC)c(C2C(C(=O)N(C)C)=C(C)Nc3nc4ccccc4n32)c1 (configuration not stated)	none
O=C(CNC(=O)c1ccccc1Br)N/N=C/c1cc(Br)ccc1O	SKKanGAS inh 73
CCCCCCN(C(=O)CCCCCN1C(=O)NC(c2ccc(-c3ccccc3)cc2)C(C(=O)OCc2ccccc2)=C1C)C(C)C(=O)NCCCC (configuration not stated)	none
Cc1c(N(C)S(=O)(=O)c2cc(C(=O)NCC3CCCO3)ccc2Cl)c(=O)n(-c2ccccc2)n1C (configuration not stated)	none
O=c1cc2oc3cc(O)c(O)cc3c(-c3ccccc3[N+](=O)[O-])c-2cc1O	SKKanGAS inh 50
O=C(/C=C/c1ccccc1)CC(=O)c1ccccc1O	SKKanGAS inh 50
